Screens deposited in PubChem BioAssay by Sanford-Burnham Center for Chemical Genomics.
SENP8 block-1: inhibitors of human SENP8 protease. actives 0.64% (n = 360,000). Q96LD8. recombinant SENP8, Nedd8 substrate fluorescence. inhibition, % at 20 µM. AID 602440; in the data active = inhibition mostly above about 40%, no sharp cut-off; inactive = mostly below about 27%
TRAIL sens C8: sensitizes caspase-8 expressing cells to TRAIL; actives 1% (n = 360,000); inhibition (viability loss, TRAIL sensitization), % at 10 µM; AID 624354; NB7+C8 cells + TRAIL, ATPlite viability luminescence;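 active = compounds causing at least 50% loss of cell viability in the single-dose screen, relative to plate controls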
PPC-1+TRAIL kill: kills PPC-1 cancer cells in the presence of TRAIL; PPC-1 cells + TRAIL, ATPLite viability luminescence; cell killing (% activity), % at 4 µM or 5 µM; actives 0.41% (n = 220,000); AID 1443;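 active = cell killing above 50% in the first pass at 4 µM, then a duplicate retest at 5 µM averaging 50% or more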;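 note: plate controls were cells with TRAIL plus DMSO for no effect and medium-only wells lacking cells for full effect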
SENP7 inh: inhibitors of human SENP7 protease; inhibition, % at 5 µM; recombinant SENP7, Z-RLRGG-aminoluciferin luminescence, 40 min; actives 1.5% (n = 330,000); Q9BQF6;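 active = inhibition above about 50% at the single test dose, limit read from the data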;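 note: plate controls were DMSO with enzyme for no effect and no enzyme buffer wells for full effect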
Target sequence (Q9BQF6 706-1050 limits assumed): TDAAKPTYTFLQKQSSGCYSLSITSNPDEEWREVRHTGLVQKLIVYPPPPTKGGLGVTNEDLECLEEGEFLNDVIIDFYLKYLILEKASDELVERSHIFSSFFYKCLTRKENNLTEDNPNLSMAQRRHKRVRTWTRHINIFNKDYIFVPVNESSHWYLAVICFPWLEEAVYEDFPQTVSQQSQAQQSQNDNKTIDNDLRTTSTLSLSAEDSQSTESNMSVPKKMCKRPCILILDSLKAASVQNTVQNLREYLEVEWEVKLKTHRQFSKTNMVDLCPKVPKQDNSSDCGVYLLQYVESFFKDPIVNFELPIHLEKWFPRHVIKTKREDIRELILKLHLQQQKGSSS
SENP8 block-2: SENP8 protease inhibition. AID 2540. Q96LD8. actives 1.2% (n = 330,000). purified SENP8, Z-RLRGG-aminoluciferin cleavage, luminescence. inhibition, % at 10 µM; in the data active = inhibition above about 50%
SENP6 block: SENP6 protease inhibition; Q9GZR1; Recombinant SENP6 catalytic domain, aminoluciferin luminescence; inhibition, % at 10 µM; actives 1.8% (n = 330,000);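 active = inhibition above about 50% at the single tested dose, limit read from the data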;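 note: plate controls were DMSO wells with enzyme for no effect and DMSO wells lacking enzyme for full effect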
SENP8 conf-1: human SENP8 inhibition, confirmed. shares compounds with SENP7 inh. inhibition, % at 12.5 µM. actives 40% (n = 6,200). Recombinant SENP8, Z-RLRGG-aminoluciferin luminescence, 60 min;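 active = mean inhibition across replicates above about 50%, limit read from the data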
SENP6 conf: human SENP6 inhibition, confirmed | actives 58% (n = 6,200) | recombinant SENP6, Z-RLRGG-aminoluciferin luminescence | AID 488915 | shares compounds with SENP7 inh | inhibition, % at 12.5 µM
SENP7 conf: confirmation of human SENP7 protease inhibitors. shares compounds with SENP7 inh. AID 488917. recombinant SENP7, Z-RLRGG-aminoluciferin luminescence, 40 min. inhibition, % at 12.5 µM. actives 69% (n = 6,200)
Casp3 SENP sel: inhibits human caspase-3 in SENP selectivity test. shares compounds with SENP7 inh. purified caspase-3, Z-DEVD-aminoluciferin luminescence, 60 min. inhibition, % at 12.5 µM. actives 60% (n = 6,200);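 active = mean inhibition above about 50%, limit read from the data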;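 note: plate controls were enzyme with DMSO for no effect and wells without caspase-3 for full effect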
Target sequence (P42574 28-227 limits assumed): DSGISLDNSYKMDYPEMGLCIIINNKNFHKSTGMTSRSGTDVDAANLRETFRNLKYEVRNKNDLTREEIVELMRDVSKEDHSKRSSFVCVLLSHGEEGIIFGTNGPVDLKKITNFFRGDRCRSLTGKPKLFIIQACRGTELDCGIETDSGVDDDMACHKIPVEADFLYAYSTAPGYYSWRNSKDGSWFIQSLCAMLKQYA
SENP luc ctr: luminescence interference (SENP counter-screen). shares compounds with SENP7 inh. Pre-incubated SENP8/Z-RLRGG-aminoluciferin, luciferase luminescence interference. inhibition, % at 12.5 µM. actives 39% (n = 6,200);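 active = mean inhibition above about 50% when retested at one dose, limit read from the data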;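 note: plate controls were DMSO wells with completed reaction for no effect and substrate without enzyme for full effect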
SENP8 conf-2: confirmation of human SENP8 protease inhibitors. shares compounds with SENP8 block-1. purified SENP8, Nedd8-AMC/pro-Nedd8 cleavage fluorescence, 30 min. inhibition, % at 25 µM. actives 15% (n = 1,400). AID 624319; in the data active = inhibition mostly above about 39%, no sharp cut-off; inactive = mostly below about 34%
Numbers without * were called inactive; i = inactive; x = not tested or not shown. Sampled rows, rich in hits. Any-hit rate of the full collection: about 3%.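 Rule for the calls, unless noted: active = mean inhibition above about 50% in the one-dose retest (limit read from the data); inactive = the rest.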

SMILES | SENP8 block-1 | TRAIL sens C8 | PPC-1+TRAIL kill | SENP7 inh | SENP8 block-2 | SENP6 block | SENP8 conf-1 | SENP6 conf | SENP7 conf | Casp3 SENP sel | SENP luc ctr | others
Cn1cccc1C(=O)NCCc1ccc(Cl)cc1 | -2 | 4 | x | 55* | 44 | 62* | 50 | 46 | 82* | 72* | 58*
Cc1cc2sc(NC(=O)c3ccco3)nc2cc1Cl | -123 | 42 | x | 71* | 9 | 28 | 10 | 10 | 6 | 29 | 7
COC(=O)c1c(-c2ccc(F)cc2)csc1NC(=O)c1ccco1 | -496 | 8 | 22 | -4 | -11 | -3 | x | x | x | x | x
C=C(Cl)COc1ccc2c(CCCC)cc(=O)oc2c1 | -129 | 5 | 27 | -2 | -10 | -12 | x | x | x | x | x
CCNC(=O)C1(C)CCCCN1Cc1ccc(C#N)cc1 (stereo unspecified) | 0 | -14 | x | x | x | x | x | x | x | x | x
O=C(Nc1cc(S(=O)(=O)N2CCOCC2)ccc1Cl)c1cc([N+](=O)[O-])ccc1Cl | 5 | 8 | x | -7 | -13 | -7 | x | x | x | x | x
Cc1ccc(NC(=O)COc2ccccc2[N+](=O)[O-])nc1 | 4 | 60* | 32 | 70* | 50 | 72* | 15 | 42 | 81* | 79* | 7
CC(C)N(C(=O)c1ccc(Cc2cn(C)c3ccccc23)nc1)C(C)C | 11 | 3 | x | x | x | x | x | x | x | x | x
COc1ccc(-c2cn3ccc4ccccc4c3n2)cc1 | i | 46 | 38 | 92* | 83* | 92* | 30 | 86* | 100* | 87* | 46
Cc1ccc(SCC(=O)Nc2cc([N+](=O)[O-])ccc2O)cc1 | 38 | 10 | 11 | 4 | 79* | -16 | -13 | 26 | 57* | 39 | 38
CC(=O)N1N=C(c2ccccc2)OC1c1ccc([N+](=O)[O-])s1 (stereo unspecified) | 61* | -1 | 1 | 33 | 33 | 66* | 15 | 24 | 0 | -1 | -1 | SENP8 conf-2=39*
O=C(c1cnn2c(C(F)F)cc(-c3ccccc3)nc12)N1CCN(Cc2ccc3c(c2)OCO3)CC1 | -130 | 2 | x | 2 | 4 | 1 | x | x | x | x | x
Cc1ccc(C(=O)/C=C\C(=O)c2ccc(C)cc2)cc1 | 23 | -13 | 24 | x | x | x | x | x | x | x | x
Cc1cc(C)c(SSc2nnnn2-c2ccccc2)c(C)c1 | 26 | -9 | x | x | x | x | x | x | x | x | x
COC(=O)c1cc(C(=O)c2ccc(C(C)(C)C)cc2)c[nH]1 | 10 | -6 | 0 | 1 | -2 | 2 | x | x | x | x | x
O/C(=C\c1nc2ccccc2[nH]1)c1cccs1 | -99 | 11 | x | 20 | 33 | 61* | 40 | 74* | 66* | 38 | 46
O=C(NCc1ccc(F)cc1)C(c1ccco1)N(C(=O)c1csnn1)c1ccccc1 (stereo unspecified) | -4 | 12 | x | 0 | 4 | 17 | x | x | x | x | x
Cc1ccc(OCC(=O)O)c(-n2nc3ccccc3n2)c1 | -365 | 13 | -2 | -5 | -14 | -29 | x | x | x | x | x
O=C(Nc1nc2ccccc2[nH]1)c1cccc(F)c1 | -4 | 43 | x | 91* | 82* | 91* | 8 | 84* | 98* | 92* | 33
c1ccc(C2=NNC(c3ccccn3)=NN2)nc1 | 25 | 6 | x | 30 | 74* | 78* | 3 | 89* | 100* | 96* | 75*
CCOC(=O)c1c(CC(C)C)csc1NC(=O)c1ccccc1C(=O)O | -40 | 12 | 5 | 6 | -5 | -13 | x | x | x | x | x
c1ccc(-c2ccc(C(c3ccccc3)n3ccnc3)cc2)cc1 (stereo unspecified) | 12 | 12 | 6 | x | x | x | x | x | x | x | x
O=C(/C=C/c1ccccc1[N+](=O)[O-])OCC(=O)N1CCN(c2ccccc2)CC1 | 1 | 0 | x | x | x | x | x | x | x | x | x
COc1ccc(-c2c(NC(=O)CC(C)C)n(C)c3ccccc3c2=O)cc1OC | 0 | 13 | x | -4 | -1 | -7 | x | x | x | x | x
COc1ccc(S(=O)(=O)N(C)C[C@H]2Oc3ccc(NS(=O)(=O)c4cccs4)cc3C(=O)N([C@H](C)CO)C[C@@H]2C)cc1 | 20 | -1 | x | x | x | x | x | x | x | x | x
SMILES | SENP8 block-1 | TRAIL sens C8 | PPC-1+TRAIL kill | SENP7 inh | SENP8 block-2 | SENP6 block | SENP8 conf-1 | SENP6 conf | SENP7 conf | Casp3 SENP sel | SENP luc ctr | others
CCOc1ccc(C(=O)Nc2cccc(C(=O)O)c2)cc1Cl | 19 | 49 | 26 | 100* | 97* | 95* | 98* | 99* | 102* | 90* | 98*
CCc1ccc(OC(=O)/C=C/c2ccco2)cc1 | 4 | 9 | x | 81* | 69* | 89* | 7 | 77* | 94* | 50* | 18
CC1CC(C)CN(CCCNC(=O)CN2C(=O)c3cccnc3Oc3ccc(Cl)cc32)C1 (stereo unspecified) | 6 | -15 | x | 9 | 4 | 11 | x | x | x | x | x
Cc1cc(N)n2ncc(-c3ccc(F)cc3)c2n1 | i | 7 | 22 | -3 | -13 | -8 | x | x | x | x | x
Nc1ccc(-c2ncc(-c3ccccc3)o2)cc1 | -346 | 52* | x | 69* | 61* | 73* | 74* | 68* | 89* | 45 | 74*
O=S(=O)(Nc1ccc(-n2cnnn2)cc1)c1cccs1 | 7 | 8 | x | 2 | -3 | -4 | x | x | x | x | x
COc1cccc(C(=O)Nc2nc(C)cs2)c1 | 15 | 20 | 20 | 42 | 17 | 52* | 31 | 32 | 72* | 69* | 50*
CC1CCc2nc(NC(=O)C3CC3)sc2C1 (stereo unspecified) | 15 | 3 | 22 | -17 | -15 | -18 | x | x | x | x | x
O=c1/c(=C\c2ccc3c(c2)OCO3)sc2n1CCCN=2 | -45 | 27 | 20 | 69* | 55* | 78* | 1 | 28 | 61* | 46 | 46
CCCc1cc(=O)[nH]c(SCC(=O)c2ccc3c(c2)NC(=O)CO3)n1 | 8 | 0 | 10 | 6 | 0 | 98* | -15 | -10 | -12 | -4 | -9
COc1ccc(-c2cn3cc(C(F)(F)F)cc(Cl)c3n2)cc1 | -442 | 39 | 28 | -3 | -3 | -4 | x | x | x | x | x
